Holding throughout (details): concentration: 1 μM, replicates: in singlicate; n = 1
For test [1], the system named is JAK1(JH2domain-pseudokinase).
Test [2] has as its system JAK2(JH1domain-catalytic).
Test [3] deals with JAK3(JH1domain-catalytic).
Test [4] concerns T1, JNK1.
T1 construct: gene MAPK8

The test system of test [5] is T2, JNK2.
T2 construct: gene MAPK9

The subject of test [6] is T3, JNK3.
T3 construct: gene MAPK10

The test system of test [7] is KIT-autoinhibited.
Test [8] has as its system KIT.
Test [9] has as its system LATS1.
The subject of test [10] is LATS2.
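Further: KINOMEscan kinase panel screen.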

Regarding `CN(c1ccc(F)c(NC(=O)c2cccc(OC(C)(C)C#N)c2Cl)c1)c1ccc2nc(NC(=O)C3CC3)sc2n1`, the “%Inh” value in test [1] amounted to 3%; in test [2], 0%; in test [3], 0%; in [4], 11%; in test [5], 0%; in [6], 20%. Also, the “%Inh” value was determined as 6% in test [7], 99.8% in test [8], 0% in test [9] and 35% in [10].
With `COc1cc(Nc2nccc(N3CCC(NS(=O)(=O)c4ccc(NC(C)=O)cc4)CC3)n2)cc(OC)c1OC` [GSK1379825], the “%Inh” value in [1] is listed as 83%; in test [2] it was 96.3%; in test [3] it was 8%; in [4], 44%; in test [5], 37%; in [6] it was 31%. In addition, the “%Inh” value in [7] was 0%; in [8], 90%; in [9] it was 0%; in test [10], 0%.
For the compound `CN(c1ccc(NC(=O)N2CCN(CCCN3CCOCC3)CC2)cc1)c1ccnc(Nc2ccc(CS(C)(=O)=O)cc2)n1.Cl` [GW830899], the “%Inh” value in [1] amounted to 44%; in [2], 65%; in test [3], 14%; in [4] it was 46%; in [5], 0%; in [6], 0%. Besides, the “%Inh” value in test [7] was determined as 0%; in [8] it was 98.8%; in test [9], 0%; in test [10], 0%.
Take `Cc1nn2c(=O)cc(N3CCO[C@H](C)C3)nc2n1Cc1cccc(Cl)c1Cl` [GSK2373693]: the “%Inh” value in test [1] was 0%; in test [2], 22%; in test [3] it was 0%; in test [4], 16%; in [5], 9%; in test [6] it was 7%. Also, the “%Inh” value in test [7] worked out at 0%; in test [8], 51%; in test [9] it was 0%; in test [10] it was 0%.
With `Cc1ccc(O)cc1Nc1ccnc2cc(-c3ccc(CN4CCCCC4)o3)ccc12` [GW557777], the “%Inh” value in test [1] worked out at 7%; in test [2] it was 0%; in test [3], 15%; in [4], 0%; in test [5], 0%; in test [6], 0%. Also, the “%Inh” value in test [7] is reported as 56%; in test [8], 100%; in test [9] it was 0%; in test [10], 22%.
In the case of `Cc1cc(-c2ccnc(Nc3cccc(C#N)c3)n2)cc(C)c1O` [GSK1440913], the “%Inh” value in test [1] was found to be 78%; in [2] it was 92.6%; in test [3] it was 74%; in [4] it was 98.9%; in test [5], 77%; in test [6] it was 99%. Moreover, the “%Inh” value in test [7] was 0%; in test [8] it was 49%; in test [9], 0%; in test [10] it was 0%.
For `CC(C)c1nc(-c2cccc(NS(=O)(=O)c3c(F)cccc3F)c2)c(-c2ccnc(Nc3ccc(N4CCOCC4)nc3)n2)s1.Cl` [GSK1723980], the “%Inh” value was found to be 44% in test [1]; 36% in [2]; 92.3% in [3]; 23% in test [4]; 31% in test [5]; 7% in test [6]. Also, the “%Inh” value is reported as 0% in [7], 99.9% in test [8], 4% in [9] and 0% in test [10].
In the case of `Cl.N#CCc1ccc(Nc2nccc(Nc3ccc(Oc4ccccc4)cc3)n2)cc1` [GW639905], the “%Inh” value in [1] was found to be 0%; in test [2] it was 85%; in test [3] it was 0%; in test [4], 38%; in [5], 31%; in [6], 23%. The “%Inh” value came to 0% in [7], 97.4% in test [8], 5% in test [9] and 0% in [10].
With `O=C(O)C(F)(F)F.O=c1[nH]ccc2nc(N[C@@H]3CCNC3)nc(Nc3cc(Cl)cc(Cl)c3)c12` [GSK2188764], the “%Inh” value in test [1] stood at 98%; in test [2] it was 92.2%; in test [3], 100%; in [4], 36%; in [5], 7%; in test [6], 25%. In addition, the “%Inh” value in test [7] amounted to 2%; in [8] it was 73%; in [9], 42%; in [10] it was 59%.
`CC(C)NCC(Cc1ccccc1)NC(=O)c1cc(Br)c(-c2ccnc3[nH]ccc23)s1.Cl.Cl` (stereo not shown) [GSK1383281]: the “%Inh” value came out at 0% in [1]; 71% in [2]; 82% in test [3]; 28% in test [4]; 12% in [5]; 12% in test [6]. The “%Inh” value in test [7] is 0%; in test [8], 50%; in test [9], 100%; in test [10], 70%.
On to `Cc1cccc(Nc2nc(N[C@H]3CCCC[C@H]3N)ncc2C(N)=O)c1.Cl` [GSK986310], for which the “%Inh” value in test [1] came out at 91.4%; in [2], 87%; in [3], 80%; in test [4], 62%; in [5], 36%; in test [6], 27%. Also, the “%Inh” value in [7] came out at 0%; in test [8], 37%; in test [9], 18%; in [10] it was 7%.
For `c1ccc(Oc2ccc(Nc3ccnc4cc(-c5ccc(CN6CCCCC6)o5)ccc34)cc2)nc1` [GW567143], the “%Inh” value in test [1] amounted to 0%; in test [2], 2%; in test [3], 0%; in test [4], 22%; in [5] it was 30%; in [6], 7%. Moreover, the “%Inh” value came to 8% in test [7], 96.5% in test [8], 0% in test [9] and 0% in [10].
Turning to `Cc1ccc(NC(=O)c2ccnc(N3CCCCC3)c2)cc1-c1ccc(C(=O)NCC2CC2)cc1` [GW775610], the “%Inh” value in [1] is listed as 0%; in test [2], 90%; in test [3], 95.2%; in test [4], 42%; in test [5] it was 43%; in [6], 28%. The “%Inh” value was 8% in test [7], 87% in test [8], 0% in [9] and 0% in test [10].
For `CC(=O)Nc1cn2nc(Oc3cccc(NC(=O)c4cccc(C(F)(F)F)c4)c3)ccc2n1`, the “%Inh” value in [1] turned out to be 5%; in test [2] it was 0%; in test [3] it was 0%; in test [4], 26%; in test [5], 0%; in test [6] it was 0%. The “%Inh” value in test [7] is on record as 87%; in [8], 100%; in [9] it was 5%; in test [10] it was 0%.
For `Cc1cccc(Nc2nc(NCCN)ncc2C(N)=O)c1` [GSK1292139], the “%Inh” value in [1] amounted to 96.6%; in test [2], 54%; in test [3], 0%; in test [4], 43%; in [5], 4%; in test [6] it was 23%. Besides, the “%Inh” value in test [7] was found to be 9%; in [8], 72%; in test [9], 0%; in test [10] it was 76%.
For the compound `O=C(Nc1n[nH]c2nc(-c3cccc(O)c3)ccc12)C1CC1` [SB-711805], the “%Inh” value in test [1] turned out to be 21%; in [2] it was 29%; in [3] it was 0%; in [4] it was 25%; in test [5], 8%; in [6], 5%. In addition, the “%Inh” value in test [7] worked out at 13%; in [8] it was 30%; in test [9] it was 0%; in test [10], 1%.

The record behind these values is article PMC5540273 (PLoS ONE, 2017).
